Laboratory results taken from PubChem BioAssay AID1508601 (ICCB-Longwood Screening Facility, Harvard Medical School, 2020).
About 85 (1%) of roughly 5,700 compounds were called active. Cut-off read from the data, not from the text of the source: active = p53-positive nuclei above about 36% (passing the limit was not always enough); inactive = the rest. This excerpt belongs to a sample that is enriched for actives. Peptide text beside a SMILES is read from it. * marks the point of attachment. Cbz = O=C(OCc1ccccc1)*

Tests used:
[1] = p53 stabilisation in HPV-positive human cells, imaging, p53-positive nuclei imaging, 24 h, 48 h (AID 1508601); details: 24/48 h
[2] = molecular target: Cellular tumor antigen p53 (Homo sapiens) (UniProt P04637); test: as above; details: 24/48 h, stronger effect = higher value
[3] = measured here: cell number at 24 h, Library stock concentration: 80 uM
[4] = measured here: cell number at 24 h, Library stock concentration: 400 uM
[5] = measured here: cell number at 24 h, Library stock concentration: 2 mM
[6] = measured here: cell number at 24 h, Library stock concentration: 10 mM
[7] = measured here: cell number at 24 h, concentration not given here
[8] = measured here: cell number at 48 h, Library stock concentration: 80 uM
[9] = measured here: cell number at 48 h, Library stock concentration: 400 uM
[10] = measured here: cell number at 48 h, Library stock concentration: 2 mM
[11] = measured here: cell number at 48 h, Library stock concentration: 10 mM
[12] = measured here: cell number at 48 h, concentration not given here
[13] = Library stock concentration: 80 uM
[14] = Library stock concentration: 400 uM
[15] = Library stock concentration: 2 mM
[16] = Library stock concentration: 10 mM
[17] = measured here: p53 positive nuclei at 24 h, Library stock concentration: 80 uM
[18] = measured here: p53 positive nuclei at 24 h, Library stock concentration: 400 uM
[19] = measured here: p53 positive nuclei at 24 h, Library stock concentration: 2 mM
[20] = measured here: p53 positive nuclei at 24 h, Library stock concentration: 10 mM
[21] = measured here: p53 positive nuclei at 24 h, concentration not given here
[22] = measured here: cell number at 24 h, Library stock concentration: 3.33 mM
[23] = measured here: cell number at 48 h, Library stock concentration: 3.33 mM
[24] = Library stock concentration: 3.33 mM
[25] = measured here: p53 positive nuclei at 24 h, Library stock concentration: 3.33 mM

Sequence of Cellular tumor antigen p53 (Homo sapiens) (P04637 whole entry, looked up): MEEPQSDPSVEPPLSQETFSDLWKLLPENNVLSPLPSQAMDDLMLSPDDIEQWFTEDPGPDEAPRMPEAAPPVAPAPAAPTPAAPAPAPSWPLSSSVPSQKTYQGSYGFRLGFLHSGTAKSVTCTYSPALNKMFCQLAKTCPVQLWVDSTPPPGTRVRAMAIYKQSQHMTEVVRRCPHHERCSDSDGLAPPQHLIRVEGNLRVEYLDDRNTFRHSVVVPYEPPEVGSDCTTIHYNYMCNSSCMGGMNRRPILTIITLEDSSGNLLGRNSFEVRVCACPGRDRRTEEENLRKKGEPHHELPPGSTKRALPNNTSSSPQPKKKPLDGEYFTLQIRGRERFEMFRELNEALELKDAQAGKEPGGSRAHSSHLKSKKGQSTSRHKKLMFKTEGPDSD

CCCCc1ccc(N=CNO)c(C)c1
nuclei count, normalised [1, 3]: 102% | nuclei count, normalised [1, 4]: 87.8% | nuclei count, normalised [1, 5]: 104% | nuclei count, normalised [1, 6]: 97.5% | nuclei count, normalised [1, 7]: 112% | nuclei count, normalised [1, 8]: 102% | nuclei count, normalised [1, 9]: 96.8% | nuclei count, normalised [1, 10]: 107% | nuclei count, normalised [1, 11]: 103% | nuclei count, normalised [1, 12]: 114% | p53-positive nuclei, normalised [2, 13]: -0.0421% (inactive) | p53-positive nuclei, normalised [2, 14]: -0.0681% (inactive) | p53-positive nuclei, normalised [2, 15]: -0.128% (inactive) | p53-positive nuclei, normalised [2, 16]: -0.158% (inactive) | p53-positive nuclei, normalised ([2]; concentration not given here): -0.0134% (inactive) | p53-positive nuclei, normalised [2, 17]: -0.116% | p53-positive nuclei, normalised [2, 18]: 0.0745% | p53-positive nuclei, normalised [2, 19]: 0.0465% | p53-positive nuclei, normalised [2, 20]: 0.123% | p53-positive nuclei, normalised [2, 21]: -0.0878%

O=C(Nc1ccccc1Br)NC1CCN(c2ccc(C(F)(F)F)cn2)C1 (stereo not given)
nuclei count, normalised [1, 22]: 102% | nuclei count, normalised [1, 23]: 96.3% | p53-positive nuclei, normalised [2, 24]: -0.163% (inactive) | p53-positive nuclei, normalised [2, 25]: -0.314%

CCCCC/C=C\C/C=C\C/C=C\C/C=C\CCCC(=O)C(F)(F)F
nuclei count, normalised [1, 7]: 108% | nuclei count, normalised [1, 12]: 109% | p53-positive nuclei, normalised ([2]; concentration not given here): -0.148% (inactive) | p53-positive nuclei, normalised [2, 21]: -0.0854%

Nc1ncn([C@@H]2O[C@@H](CO)[C@H](O)[C@@H]2O)c(=O)n1
nuclei count, normalised [1, 3]: 122% | nuclei count, normalised [1, 4]: 116% | nuclei count, normalised [1, 5]: 110% | nuclei count, normalised [1, 6]: 65.9% | nuclei count, normalised [1, 8]: 122% | nuclei count, normalised [1, 9]: 116% | nuclei count, normalised [1, 10]: 111% | nuclei count, normalised [1, 11]: 63.4% | p53-positive nuclei, normalised [2, 13]: -0.241% (inactive) | p53-positive nuclei, normalised [2, 14]: -0.762% (inactive) | p53-positive nuclei, normalised [2, 15]: -0.515% (inactive) | p53-positive nuclei, normalised [2, 16]: 0.325% (inactive) | p53-positive nuclei, normalised [2, 17]: 1.31% | p53-positive nuclei, normalised [2, 18]: -0.12% | p53-positive nuclei, normalised [2, 19]: 0.0304% | p53-positive nuclei, normalised [2, 20]: 0.106%

CC(C)CC(C=O)NC(=O)C(CC(C)C)NC(=O)C(CC(C)C)NC(=O)OCc1ccccc1 (stereo not drawn) (Cbz-Leu-Leu-Leu-aldehyde; configuration not given here)
nuclei count, normalised ([1]; measured here: cell number at 24 h, Library stock concentration: 46 uM): 112% | nuclei count, normalised ([1]; measured here: cell number at 24 h, Library stock concentration: 278 uM): 112% | nuclei count, normalised ([1]; measured here: cell number at 24 h, Library stock concentration: 1.67 mM): 62% | nuclei count, normalised [1, 22]: 46.1% | nuclei count, normalised [1, 6]: 59.9% | nuclei count, normalised ([1]; measured here: cell number at 48 h, Library stock concentration: 46 uM): 111% | nuclei count, normalised ([1]; measured here: cell number at 48 h, Library stock concentration: 278 uM): 104% | nuclei count, normalised ([1]; measured here: cell number at 48 h, Library stock concentration: 1.67 mM): 46.9% | nuclei count, normalised [1, 23]: 38.7% | nuclei count, normalised [1, 11]: 46.7% | p53-positive nuclei, normalised ([2]; Library stock concentration: 46 uM): -0.152% (inactive) | p53-positive nuclei, normalised ([2]; Library stock concentration: 278 uM): 0.0393% (inactive) | p53-positive nuclei, normalised ([2]; Library stock concentration: 1.67 mM): 92% (active) | p53-positive nuclei, normalised [2, 24]: 92% (active) | p53-positive nuclei, normalised [2, 16]: 106% (active) | p53-positive nuclei, normalised ([2]; measured here: p53 positive nuclei at 24 h, Library stock concentration: 46 uM): 0.0832% | p53-positive nuclei, normalised ([2]; measured here: p53 positive nuclei at 24 h, Library stock concentration: 278 uM): -0.0262% | p53-positive nuclei, normalised ([2]; measured here: p53 positive nuclei at 24 h, Library stock concentration: 1.67 mM): 44.6% | p53-positive nuclei, normalised [2, 25]: 87.5% | p53-positive nuclei, normalised [2, 20]: 135%

CC(=O)NC(CC(C)C)C(=O)NC(CC(C)C)C(=O)NC(C=O)CCCN=C(N)N (stereo not given)
nuclei count, normalised [1, 3]: 88.7% | nuclei count, normalised [1, 4]: 87.3% | nuclei count, normalised [1, 5]: 62.5% | nuclei count, normalised [1, 6]: 67.4% | nuclei count, normalised [1, 8]: 91.5% | nuclei count, normalised [1, 9]: 90.5% | nuclei count, normalised [1, 10]: 69% | nuclei count, normalised [1, 11]: 72.9% | p53-positive nuclei, normalised [2, 13]: 0.011% (inactive) | p53-positive nuclei, normalised [2, 14]: -0.0354% (inactive) | p53-positive nuclei, normalised [2, 15]: -0.0908% (inactive) | p53-positive nuclei, normalised [2, 16]: -0.0909% (inactive) | p53-positive nuclei, normalised [2, 17]: -0.0474% | p53-positive nuclei, normalised [2, 18]: -0.0442% | p53-positive nuclei, normalised [2, 19]: 0.0943% | p53-positive nuclei, normalised [2, 20]: -0.12%

CC(NC(=O)C(Cc1ccccc1)NC(=O)OCc1ccccc1)C(=O)CF (stereo not given)
nuclei count, normalised [1, 22]: 108% | nuclei count, normalised [1, 23]: 101% | p53-positive nuclei, normalised [2, 24]: -0.054% (inactive) | p53-positive nuclei, normalised [2, 25]: -0.116%

C=CC(=O)N1CCc2ccc(-n3c(=O)ccc4cnc5ccc(-c6cnn(C)c6)cc5c43)cc21
nuclei count, normalised [1, 3]: 107% | nuclei count, normalised [1, 4]: 102% | nuclei count, normalised [1, 5]: 74.7% | nuclei count, normalised [1, 6]: 48.5% | nuclei count, normalised [1, 8]: 108% | nuclei count, normalised [1, 9]: 102% | nuclei count, normalised [1, 10]: 84.2% | nuclei count, normalised [1, 11]: 37.4% | p53-positive nuclei, normalised [2, 13]: -0.0335% (inactive) | p53-positive nuclei, normalised [2, 14]: -0.203% (inactive) | p53-positive nuclei, normalised [2, 15]: -0.00288% (inactive) | p53-positive nuclei, normalised [2, 16]: 0.846% (inactive) | p53-positive nuclei, normalised [2, 17]: -0.0563% | p53-positive nuclei, normalised [2, 18]: -0.129% | p53-positive nuclei, normalised [2, 19]: -0.129% | p53-positive nuclei, normalised [2, 20]: 0.0284%
